In ChEMBL document CHEMBL1157539, “Thousands of chemical starting points for antimalarial lead identification” (Nature, 2010):

What follows are compounds tested on Plasmodium falciparum (assay: GSK_TCMDC: Inhibition of Plasmodium falciparum 3D7 in whole red blood cells, using parasite LDH activity as an index of growth. Test compounds present at 2uM).
Format: functional

SMILES	Inhibition
CCC(C)CNC(=O)CN1CN(c2ccccc2)C2(CCN(C(=O)c3ccc(Br)cc3)CC2)C1=O (stereo not drawn)	88%
CN(C)C(CNc1ncnc2cc(Cl)ccc12)Cc1ccccc1 (stereo not drawn)	96%
COc1ccc(-c2cccc(NC(=O)c3ccc(Cl)cc3)c2)cc1CN1CCCC1.O=C(O)C(F)(F)F	97%
CCN1CCN(CCCNc2c3ccc(Cl)cc3nc3ccc(O)cc23)CC1	100%
Cc1cc(C)n(-c2nc(Nc3cccc(C(F)(F)F)c3)nc(-n3nc(C)cc3C)n2)n1	99%

The compounds below were run on Plasmodium falciparum (assay: GSK_TCMDC: Inhibition of Plasmodium falciparum Dd2 in whole red blood cells, using parasite LDH activity as an index of growth. Test compounds present at 2uM).
Format: functional

SMILES	Inhibition
O=S(=O)(Nc1cccc(CCN2CCC(N3CCCCC3)CC2)c1)c1ccc(-c2ccccc2)cc1	49%
COc1ccc(-c2ccc(NC(=O)c3cccc(Cl)c3)cc2)cc1CN(C)CCN(C)C.O=C(O)C(F)(F)F	35%
O=C(Cc1cccc(O)c1)Nc1ccc(-c2cccc(-c3nc4cc(C(F)(F)F)ccc4[nH]3)c2)cc1	1%
COc1ccc2nccc([C@@H](O)CN3CCC(NC(=O)C(c4cc5ccccc5o4)N4CCN(c5ccccc5)CC4)CC3)c2c1 (stereo partly drawn)	99%
Cc1c(C)n(Cc2ccccc2)c2ncnc(OC3CCN(CC(=O)NCC4CC4)CC3)c12	79%
Cc1cnc(CN(Cc2ccc(-c3ccc(CNCCc4ccc(S(C)(=O)=O)cc4)cn3)cc2)C(=O)c2ccc([N+](=O)[O-])c(C)c2)cn1.O=C(O)C(F)(F)F	15%
COc1ccc(-c2nnc(Sc3ccc(C#N)c([N+](=O)[O-])c3)n2CC(C)C)cc1	78%
O=C(/C=C/c1ccc(Cl)c(Cl)c1)N1CCC(CCCN2CCC(c3c[nH]c4ccc(O)cc34)CC2)CC1	99%
